PMP22 txn – modulates PMP22 transcription in S16 Schwann cells. S16 Pmp22-F2sN Schwann cells, FLuc/NLuc coincidence luminescence, 24 h. Potency, µM (doses to about 57.5 µM), for inactives: at the top dose activity change, negative = inhibition, actives largely listed as inhibitors. 43,000 tested, 2% active. AID 1508649; active = clear falling dose curves in both reporters; inconclusive = both reporters move, but less clearly or upward; inactive = either reporter flat; the % is the NLuc reporter signal; also: potency is read from the fitted curve at half-maximal effect; % is scaled to controls: 0 for no effect and ±100 for the full control effect
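Reporter cells (S16 Pmp22-F2sN, 500–1,000 per well) exposed to compounds for 24 h, 37C, 5% CO2; lysis with FLuc read after 10 min, then Stop&Glo and NLuc read after 10 min.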
S16 F2sN tox – cytotoxicity in S16 Pmp22-F2sN Schwann cells | 43,000 tested, 0.48% active | S16 Pmp22-F2sN Schwann cells (luciferase reporters placed in the Pmp22 gene) viability, CellTiter-Glo, 24 h | AID 1508642 | Potency, µM (titrated, usually from 57.5 µM), inactives show at the highest dose activity change, negative = cytotoxicity, usual class: cytotoxic; also: potency is read from the fitted curve at half-maximal effect; % is scaled to controls: 0 for no effect and ±100 for the full control effect; nearly all actives have a fitted effect of over 65% in size
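Luminescence from CellTiter-Glo, read by CCD camera after a 15 min room-temperature incubation, served as the viability signal. Reporter Schwann cells (S16 Pmp22-F2sN) had been treated with pin-transferred compounds for 24 h at 37C.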
p53null 39C tox – selectivity test: cytotoxicity in p53 null cells, nonpermissive temperature. Potency, µM (top dose mostly 46.1 µM), for inactives: at the top dose activity, negative = cell killing, hits mostly cytotoxic. H1299 p53-null (neo) cells, 39C, ATPlite viability, 24 h. 55,000 tested, 0.97% active;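 also: potency is read from the fitted curve at half-maximal effect; 0% = DMSO only and -100% = full killing by 100 µM tamoxifen; nearly all actives have a fitted effect of over 50% in size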
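Temperature-shift cytotoxicity format: compound titrations on p53-null or A138V-expressing H1299 cells held 24 hr at 39C, cell ATP then measured, AC50 from Hill model.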
SKOV3 invasion – inhibitors of ovarian cancer cell adhesion and invasion in omental model; 46,000 tested, 0.1% active; Potency, µM (top dose mostly 45.8 µM), inactives show at the top dose activity change, negative = inhibition, actives largely listed as inhibitors; SKOV3ip1-GFP adhesion/invasion on 3D omental model, fluorescence; AID 1963576;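 also: potency is read from the fitted curve at half-maximal effect; plate controls were DMSO wells for no effect and tomatine positive control wells for full effect; nearly all actives have a fitted effect of over 65% in size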
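Primary human omental fibroblast/mesothelial 3D culture pre-formed 48 h. SKOV3ip1-GFP cells added with compounds (0.36-46 umol/L), incubated 2 h RT/16 h 37 C, fixed; GFP cells quantified at 488/509 nm.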
p53null 32C kill – selectivity test: cytotoxicity in p53 null cells, permissive temperature. H1299-neo p53 null cells, ATP luminescence, 24 h, 32C. Potency, µM (top dose mostly 46.1 µM), for inactives: at the highest dose activity change, negative = cytotoxicity, actives largely listed as cytotoxic. 55,000 tested, 0.62% active;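 also: potency is read from the fitted curve at half-maximal effect; 0% = DMSO only and -100% = full killing by 100 µM tamoxifen; nearly all actives have a fitted effect of over 55% in size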
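We seeded p53-null H1299-neo cells, incubated them overnight at 37C, and added compounds across a range up to 46 uM. After 24 hours at 32C, ATP reagent was applied for 20 min at room temperature and luminescence recorded.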
pS6 MEF inh – mTORC1 pathway inhibition measured by phospho-rpS6; Tsc2-/- p53-/- MEF, phospho-rpS6 immunofluorescence/PI, 24 h; Potency, µM (titrated, usually from 38.3 µM), inactives show top-dose activity change, negative = inhibition, most hits filed as inhibitors; 44,000 tested, 0.78% active;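 also: potency is read from the fitted curve at half-maximal effect; plate controls were DMSO for no effect and rapamycin for full effect; nearly all actives have a fitted effect of over 50% in size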
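Tsc2-/-, p53-/- MEFs (empty-vector stable line) in DMEM + 10% FBS were treated with compounds 24 h at 37 degree Celsius, fixed, and immunostained for phospho-rpS6 (Alexa-488) with propidium iodide counterstain. Laser-scanning cytometry gave % positive cells, normalized against 7.5 nM rapamycin and DMSO.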
NLuc sat counter – counter-screen for PMP22 expression modulators: NanoLuc inhibition, saturating substrate; Secreted NLuc enzyme (filtered S16 cell medium), Nano-Glo luminescence; 690 tested, 4% active; Potency, µM (highest dose often 57.5 µM), without a hit: at the highest dose activity change, negative = inhibition, usual class: inhibitors; shares compounds with PMP22 txn; also: potency is read from the fitted curve at half-maximal effect; % is scaled to controls: 0 for no effect and ±100 for the full control effect
NLuc Km ctr – NanoLuc inhibition at Km substrate, PMP22 artifact check. shares compounds with PMP22 txn. secreted NLuc enzyme, coelenterazine luminescence, Km conditions. Potency, µM (top dose mostly 57.5 µM), for the others: at the top dose activity change, negative = inhibition, actives largely listed as inhibitors. 690 tested, 5% active. AID 1508639; also: potency is read from the fitted curve at half-maximal effect; % is scaled to controls: 0 for no effect and ±100 for the full control effect
FLuc ctr PMP22 – counter-screen for PMP22 expression modulators: firefly luciferase inhibition | shares compounds with PMP22 txn | purified P. pyralis FLuc, luminescence, 10 min | Potency, µM (doses to about 57.5 µM), inactives show at the top dose activity, negative = inhibition, usual class: inhibitors | 690 tested, under 10 active; also: % of control where 0% means no effect
Target sequence (P08659 whole entry, looked up): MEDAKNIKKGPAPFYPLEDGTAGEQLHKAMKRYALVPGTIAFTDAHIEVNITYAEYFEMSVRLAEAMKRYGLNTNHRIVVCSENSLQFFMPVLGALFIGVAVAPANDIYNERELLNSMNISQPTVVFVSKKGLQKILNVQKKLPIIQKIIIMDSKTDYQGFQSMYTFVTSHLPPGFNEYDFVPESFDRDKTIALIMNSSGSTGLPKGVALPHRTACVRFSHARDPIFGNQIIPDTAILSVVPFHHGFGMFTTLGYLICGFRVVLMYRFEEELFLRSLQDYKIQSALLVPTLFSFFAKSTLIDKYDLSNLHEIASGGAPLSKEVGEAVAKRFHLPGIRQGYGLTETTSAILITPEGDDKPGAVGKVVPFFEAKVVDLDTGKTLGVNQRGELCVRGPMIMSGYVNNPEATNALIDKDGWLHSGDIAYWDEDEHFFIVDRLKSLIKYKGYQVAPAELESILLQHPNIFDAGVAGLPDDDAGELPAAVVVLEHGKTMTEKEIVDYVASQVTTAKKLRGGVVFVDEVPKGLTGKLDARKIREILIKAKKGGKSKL
S16 F2sN tox cnf – S16 Schwann cell cytotoxicity, confirmatory; 690 tested, 7% active; S16 Schwann cells viability, CellTiter-Glo ATP luminescence, 24 h; Potency, µM (highest dose often 57.5 µM), for inactives: top-dose activity change, negative = viability loss, hits mostly cytotoxic; shares compounds with PMP22 txn; also: potency is read from the fitted curve at half-maximal effect; % is scaled to controls: 0 for no effect and ±100 for the full control effect
PMP22 txn conf – confirmation of modulators of PMP22 gene transcription in S16 cells. S16 Schwann cells Pmp22-F2sN, dual luciferase, 24 h. AID 1508646. Potency, µM (series often up to 57.5 µM), for inactives: at the top dose activity change, negative = inhibition, most hits filed as inhibitors. 690 tested, 22% active. shares compounds with PMP22 txn; active = clear falling dose curves in both reporters; inconclusive = both reporters move, but less clearly or upward; inactive = either reporter flat; the % is the FLuc reporter signal; also: potency is read from the fitted curve at half-maximal effect
Starred values were filed as active, the others as inactive; i = inactive; u = inconclusive; x = not tested or not shown. Compounds with a hit are over-represented: about 3% of the library has one in this group of screens. Unless noted, calls follow the shape of the dose curve; as a rule, active = well fitted curve in the direction sought with a large enough effect; inconclusive = small, poorly fitted or top-dose-only effect, or another doubt; inactive = no such curve, though single readings can be large; an effect the other way counts as inactive or inconclusive.

SMILES	PMP22 txn	S16 F2sN tox	p53null 39C tox	SKOV3 invasion	p53null 32C kill	pS6 MEF inh	NLuc sat counter	NLuc Km ctr	FLuc ctr PMP22	S16 F2sN tox cnf	PMP22 txn conf
CC1CCN(c2cc(N3CCN(C)CC3)ccc2NC(=O)c2cc(C#N)c[nH]2)CC1	x	x	x	23.3%	x	x	x	x	x	x	x
Cn1cc(-c2cnn3c(N)c(Br)c([C@H]4CCCNC4)nc23)cn1	x	x	x	17.9%	x	x	x	x	x	x	x
Clc1cccc(-n2ncc3c(NC4CCCCCC4)ncnc32)c1	u	u	u	u	-8.0%	-7.2%	x	x	x	x	x
Cc1cc(Nc2nc(N[C@@H](C)c3ccc(F)cc3)c(C#N)cc2F)n[nH]1	x	x	x	5.8%	x	x	x	x	x	x	x
COCCCNC(=O)c1ccc(Cn2c(=O)c3ccccc3n(Cc3ccc(Cl)cc3)c2=O)cc1	11.3µM*	u	-8.6%	i	19.1%	6.4%	u	u	1.3%	-23.7%	-41.4%
O=C(Nc1cccc(-c2nc3ccccc3o2)c1)C(F)(F)F	8µM*	u	-23.2%	u	u	-1.1%	u	u	u	21.3%	u
Cn1cnc(-c2cc3nccc(Oc4ccc(NC(=S)NC(=O)Cc5ccccc5)cc4F)c3s2)c1	x	x	x	7.6%	x	x	x	x	x	x	x
COc1ccc(-c2noc(-c3ccc(NCc4cccnc4)c([N+](=O)[O-])c3)n2)cc1OC	0.5%	-10.6%	-14.4%	i	1.8%	-0.6%	x	x	x	x	x
COc1ccc(NC(=O)CSc2oc(-c3cccs3)nc2S(=O)(=O)c2ccc(C)cc2)c(OC)c1	59.5%	7.2%	-4.6%	1.2%	6.6%	3.1%	x	x	x	x	x
CC(=O)NCC(=O)N1[C@H]2CC[C@H]1c1cc(Nc3ncc(C(F)(F)F)c(NC4CCC4)n3)ccc12	x	x	x	-14.6%	x	x	x	x	x	x	x
CCOc1cc(C(Nc2cc(C)ccn2)c2ccc3cccnc3c2O)ccc1OC (stereo unspecified)	10µM*	u	u	i	u	u	u	17.2µM*	-1.5%	u	u
O=C(COc1ccc(F)cc1)Nc1ccc2nc(SCC(=O)N3CCc4ccccc43)sc2c1	3.03µM*	12.5%	-8.7%	4.5%	-7.2%	-0.6%	u	-11.4%	-0.5%	-20.1%	u
Cc1cnc(NC(=O)CSc2ncn(-c3ccccc3)n2)s1	x	x	-4.8%	x	-0.1%	x	x	x	x	x	x

High-throughput results as filed in PubChem.
